Results filed as inconclusive are left out. Where a call stands in place of a potency, no number is given. The source made the active and inactive calls. Calls follow the shape of the dose curve; as a rule, active = well fitted inhibition curve with a large enough effect; inconclusive = small, poorly fitted or top-dose-only effect; inactive = flat fitted curve, though single readings scatter.
Key:
Experiment in all cases: qHTS profiling for inhibitors of Plasmodium falciparum proliferation (AID 504749); also: nearly all actives have a fitted effect of over 60% in size
Details in all cases: P. falciparum in erythrocytes, SYBR Green DNA, 72 h; series mostly up to 28.7 µM
C2A = tested on: C2A
In short: (§1)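 P. falciparum-infected erythrocytes (0.3% parasitemia, 2.5% hematocrit) incubated with compound 72 h at 37 C, 5% CO2. Parasite DNA detected by SYBR Green after lysis, overnight at room temperature; normalised to 0.29 uM artemisinin and DMSO.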

CP185 = tested on: CP185
In short: as §1

CP192 = tested on: CP192
In short: as §1

CP194 = tested on: CP194
In short: as §1

CP201 = tested on: CP201
In short: as §1

CP203 = tested on: CP203
In short: as §1

CP211 = tested on: CP211
In short: as §1

CP215 = tested on: CP215
In short: as §1

CP217 = tested on: CP217
In short: as §1

CP237 = tested on: CP237
In short: as §1

CP238 = tested on: CP238
In short: as §1

CP250 = tested on: CP250
In short: as §1

CP252 = tested on: CP252
In short: as §1

CP256 = tested on: CP256
In short: as §1

CP260 = tested on: CP260
In short: as §1

CP262 = tested on: CP262
In short: as §1

CP265 = tested on: CP265
In short: as §1

CP266 = tested on: CP266
In short: as §1

CP191 = tested on: CP191
In short: as §1

CP247 = tested on: CP247
In short: as §1
Potency is read from the fitted curve at half-maximal effect.

SMILES	Potency (C2A)	outcome (CP185)	Potency (CP192)	Potency (CP194)	Potency (CP201)	Potency (CP203)	Potency (CP211)	Potency (CP215)	Potency (CP217)	Potency (CP237)	Potency (CP238)	Potency (CP250)	Potency (CP252)	outcome (CP256)	Potency (CP260)	outcome (CP262)	Potency (CP265)	Potency (CP266)	outcome (CP191)	outcome (CP247)
Cc1cc2nc3c(=O)[nH]c(=O)nc-3n(CC(O)C(O)C(O)CO)c2cc1C (stereo not drawn)	inactive	inactive	inactive	inactive	inactive	inactive	inactive	inactive	inactive	inactive	inactive	inactive	inactive	inactive	inactive	inactive	inactive	inactive		
COc1cc2c(cc1OC)CC(=O)N(CCCN(C)C[C@H]1Cc3cc(OC)c(OC)cc31)CC2	inactive	inactive	inactive	inactive	inactive	inactive	inactive	inactive	inactive		inactive	inactive	inactive	inactive	inactive	inactive	inactive	inactive	inactive	inactive
Fc1ccc(C(c2ccc(F)cc2)N2CCN(CC=Cc3ccccc3)CC2)cc1			inactive													inactive				
COc1ccnc(CS(=O)c2nc3ccc(OC(F)F)cc3[nH]2)c1OC (stereo not drawn)	inactive	inactive	inactive	inactive	inactive	inactive	inactive	inactive	inactive	inactive	inactive	inactive	inactive	inactive	inactive	inactive	inactive	inactive	inactive	inactive
NS(=O)(=O)c1cc(Cl)c(Cl)c(S(N)(=O)=O)c1	inactive	inactive	inactive	inactive	inactive	inactive	inactive	inactive	inactive	inactive	inactive	inactive	inactive	inactive	inactive	inactive	inactive	inactive	inactive	inactive
CN1CCN2c3ncccc3Cc3ccccc3C2C1 (stereo not drawn)	inactive	inactive			inactive			inactive	inactive	inactive	inactive	inactive	inactive	inactive	inactive	inactive	inactive	inactive	inactive	inactive
O=C(O)c1nc(=O)[nH]c(=O)[nH]1	inactive	inactive	inactive	inactive	inactive	inactive	inactive		inactive	inactive	inactive	inactive	inactive	inactive	inactive	inactive	inactive	inactive	inactive	inactive
O=C1C(CCC(O)c2ccc(F)cc2)C(c2ccc(O)cc2)N1c1ccc(F)cc1 (stereo not drawn)	inactive	inactive	inactive	inactive	inactive	inactive	inactive	inactive	inactive	inactive	inactive	inactive	inactive	inactive	inactive	inactive	inactive	inactive	inactive	inactive
CN1CC(=O)N2C(Cc3c([nH]c4ccccc34)[C@H]2c2ccc3c(c2)OCO3)C1=O (stereo partly drawn)	inactive	inactive	inactive	inactive	inactive	inactive	inactive	inactive	inactive	inactive	inactive	inactive	inactive	inactive		inactive	inactive	inactive	inactive	inactive
Clc1ccc(COC(Cn2ccnc2)c2ccc(Cl)cc2Cl)c(Cl)c1 (stereo not drawn)						5.1 µM (active)		5.73 µM (active)	3.16 µM (active)	3.55 µM (active)										
C=C1c2cccc(O)c2C(O)=C2C(=O)[C@@]3(O)C(O)=C(C(N)=O)C(=O)[C@@H](N(C)C)[C@@H]3[C@@H](O)[C@H]12	inactive	inactive	inactive	inactive	inactive	inactive	inactive	inactive	inactive		inactive	inactive	inactive	inactive		inactive	inactive	inactive	inactive	inactive
CS(=O)(=O)c1ccc(C2=C(c3ccccc3)C(=O)OC2)cc1	inactive	inactive		inactive	inactive	inactive	inactive		inactive	inactive	inactive	inactive	inactive	inactive	inactive	inactive	inactive	inactive	inactive	inactive
N#CC(c1ccc(Cl)cc1)c1c(Cl)cc(-n2ncc(=O)[nH]c2=O)cc1Cl (stereo not drawn)	inactive	inactive	inactive	inactive	inactive	inactive	inactive	inactive	inactive	inactive	inactive	inactive	inactive	inactive	inactive	inactive	inactive	inactive	inactive	inactive
N#Cc1c(N(CC(=O)O)CC(=O)O)sc(C(=O)O)c1CC(=O)O	inactive	inactive	inactive	inactive	inactive	inactive	inactive	inactive	inactive	inactive	inactive	inactive	inactive	inactive	inactive	inactive	inactive	inactive	inactive	inactive
COc1c(C)c2c(c(O)c1CC=C(C)CCC(=O)OCCN1CCOCC1)C(=O)OC2	11.2 µM (active)		8.49 µM (active)	6.75 µM (active)	13.5 µM (active)	6.01 µM (active)	6.01 µM (active)	6.01 µM (active)	7.94 µM (active)	8.91 µM (active)	7.94 µM (active)	7.94 µM (active)	8.91 µM (active)		11.2 µM (active)		7.94 µM (active)	12 µM (active)		
CC(C)CN(C[C@@H](O)[C@H](Cc1ccccc1)NC(=O)O[C@H]1CO[C@H]2OCC[C@H]21)S(=O)(=O)c1ccc(N)cc1	inactive	inactive	inactive	inactive	inactive	inactive	inactive	inactive	inactive	inactive	inactive	inactive	inactive	inactive	inactive	inactive	inactive	inactive	inactive	inactive
